# Experimental data from PubChem BioAssay (NCI).
# This is part of a sample that, as a whole, favours compounds with a hit. Of some 79,000 tested, about 15% had one in any assay. Calls of active or inactive are those of the source. Cut-off read from the data, not from the text of the source: active = growth inhibition above about 70%; inactive = the rest.
# Experiment: NCI Yeast Anticancer Drug Screen. Data for the mlh1 rad18 strain (AID 175)
# Conditions: S. cerevisiae mlh1 rad18 strain growth inhibition; at 50.0 µM; stronger effect = higher value
# Procedure, shortened: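 Vehicle-treated cultures served as the reference for growth inhibition in a yeast strain carrying DNA damage repair alterations exposed to each compound.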
row,SMILES,growth inhibition
1,NC(=O)NC(=O)N/N=C/c1ccc([N+](=O)[O-])o1,61.5% (inactive)
2,O=[N+]([O-])/C=C\c1csc2ccccc12,99.3% (active)
3,O=[N+]([O-])c1ccc2c(c1)CCc1ccccc1-2,68.7% (inactive)
4,CC1=C(C)CC2C(=O)C(C(O)CC(C)C)=CC(=O)C2C1 (stereo not given),98.9% (active)
5,CCC(=O)OC1CCC(C2CCCCC2)CC1 (stereo not given),36.8% (inactive)
6,Cc1cc(C2C(O)C(c3cc(C)on3)C2(C)O)no1 (stereo not given),50.2% (inactive)
7,CC(C)C(Sc1nc(-c2ccccc2)c(-c2ccccc2)[nH]1)C(=O)NN (stereo not given),89.4% (active)
8,C/C(=N\NC(=O)N/N=C(\C)c1ccccn1)c1ccccn1,-5.95% (inactive)
9,COC(=O)CCCCCCCCCCC(=O)O,-6.6% (inactive)
10,CCCCCCCCCCCCNC(=O)C[n+]1cccc(C(N)=O)c1,51.4% (inactive)
11,Nc1ccccc1N=Cc1ccccc1O,69.3% (inactive)
12,N#Cc1c(-c2ccc(Cl)cc2)c2c(n(C3OC(CO)C(O)C(O)C3O)c1=S)CCCC2 (stereo not given),14.9% (inactive)
13,CC(C)(C)CC(C)(C)N[P+](NC(C)(C)CC(C)(C)C)(NC(C)(C)CC(C)(C)C)NC(C)(C)CC(C)(C)C,90.7% (active)
14,CC(=O)OC1C(OC(C)=O)C2C(C)CC3OC(=O)C(C)C3CC2(C)C1OC(C)=O (stereo not given),72.7% (active)
15,NNC(=O)c1ccc(N)cc1O,1.8% (inactive)
16,Nc1ccc2c(c1)C(=O)c1ccccc1-2,14.2% (inactive)
17,Cc1cn(C(C#N)=C(C#N)C#N)c2ccccc12,-16.2% (inactive)
18,FC(F)(F)COP1(OCC(F)(F)F)=NP(OCC(F)(F)F)(OCC(F)(F)F)=NP(c2ccccc2)(c2ccccc2)=N1,56.1% (inactive)
19,O=c1oc(-c2ccccc2Br)ns1,99.3% (active)
20,CC(=O)N1C(C(=O)NNc2ccccc2)CSC1c1ccccc1 (stereo not given),56.1% (inactive)

row,SMILES,growth inhibition
1,O=[N+]([O-])/C=C/c1cc2c(ccc3ccccc32)[nH]1,89% (active)
2,CN(C)CCCC1(c2ccccc2)SC(C)(C)c2ccc(Cl)cc21 (stereo not given),66% (inactive)
3,O=c1[nH]c2ccccc2c2oc3ccccc3c12,68.3% (inactive)
4,O=C(c1ccccc1)c1cn(/N=C\c2ccccc2)c(=O)nc1-c1ccccc1,84.5% (active)
5,Cc1ccc(S(=O)(=O)OCCc2ccc(Cl)cc2)cc1,-7.75% (inactive)
6,COC(=O)CC1(O)c2cc(OC)c3cccc(OC)c3c2CCC1(C)C(=O)OC (stereo not given),94.8% (active)
7,CC(C)CC(NC(=O)SCc1ccccc1)C(=O)O (stereo not given),14.8% (inactive)
8,COc1ccc(/C=C/c2ccnc3ccccc23)cc1,86% (active)
9,N#CC1=C(N)OC(/C=C/c2ccccc2)=C(C#N)C1c1ccccc1 (stereo not given),88.3% (active)
10,COc1ccc(C(=O)C(CN2CCOCC2)CN2CCOCC2)cc1,97.2% (active)
11,N/N=C(/N)SCCCCCCCCCCS/C(N)=N/N,79.8% (active)
12,OC(CBr)C[n+]1cccc2cc(Cl)ccc21 (stereo not given),-5.8% (inactive)
13,O=C(O)C1C(C(=O)Nc2ccc3c(c2)Cc2ccccc2-3)C2(Cl)C(Cl)=C(Cl)C1(Cl)C2(Cl)Cl (stereo not given),98.3% (active)
14,CSc1nc(COC(=O)NC(C)C)c(COC(=O)NC(C)C)n1-c1ccccc1,18.9% (inactive)
15,CC(C)C[NH-].CC(C)C[NH-].[Cl][Pt+2]([Cl])([Cl])[Cl],87.8% (active)
16,c1ccc(N=c2sc3ccccc3sc2=Nc2ccccc2)cc1,-16% (inactive)
17,[Cl-].[La+3].[O-]/N=C(\c1ccccc1)c1ccccn1.[O-]/N=C(\c1ccccc1)c1ccccn1.[O-]/N=C(\c1ccccc1)c1ccccn1,59.2% (inactive)
18,Clc1ccc(SSN2CCCCC2)cc1,88.4% (active)
19,CCC(O)C(O)(c1ccccc1)c1nc2ccccc2s1 (stereo not given),15.1% (inactive)
20,ONC(=Nc1cccc2ccccc12)C(=Nc1cccc2ccccc12)NO,57.6% (inactive)
